Assay outcomes from PubChem.
This is one part of a sample in which hits are shown more often than they occur.
Dicer inh – inhibitors of Dicer pre-microRNA processing, primary screen, biochemical, cat-ELCCA, chemiluminescence. Endoribonuclease Dicer (Homo sapiens), Q9UPY3. cat-ELCCA pre-miR-21 Dicer processing; stronger effect = higher value. z-score at 25 µM. 6% of 47,000 active; in the data active = z-score above about 3, passing the limit was not always enough;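 note: higher signal means more uncleaved substrate so more Dicer inhibition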
Large screens that a line does not name were inactive.

Cc1c(C(=O)Nc2ccc(Cl)cc2)cc(-c2ccccc2)n1-c1ccccc1	none
O=C(NCc1sccc1COc1ccc(Cl)cc1)Nc1ccccc1F	Dicer inh 4.5
COC(=O)C1=C(C)NC2=C(C(=O)CC(c3ccccc3)C2)C1c1ccccc1Cl (stereo not drawn)	none
COC(=O)C1=C(C)NC2=C(C(=O)CC(c3ccc(Cl)cc3)C2)C1c1ccccc1Cl (stereo not drawn)	Dicer inh 3.39
CC1(C)O[C@H]2OC[C@@H]3OC(C)(C)O[C@@H]3[C@H]2O1	none
COC(=O)c1ccc(C2Oc3ccccc3C3CC(c4cc(OC)ccc4O)=NN32)cc1 (stereo not drawn)	none
C/C(=N\NC(=S)NC(C)(C)C)c1cc(F)ccc1O	none
CC1(C)CC(=O)c2sc(NC(=O)CSc3nc(-c4ccccc4)c(C#N)c(=O)[nH]3)nc2C1	Dicer inh 4.1
O=C(c1ccncc1)N1CCN(Cc2ccc3c(c2)OCO3)CC1	none
CCCCOc1ccc(N2C(=O)C3C4c5ccccc5C(CO)(c5ccccc54)C3C2=O)cc1 (stereo not drawn)	Dicer inh 3.3
C=CC[n+]1sc2ccc(Cl)cc2c1C	none
CCOC(=O)c1c(C)n(-c2ccc(OC)cc2)c2ccc(O)cc12	Dicer inh 4.7
CC1CCC(C)N1c1cc(C(F)(F)F)cc(C(F)(F)F)c1 (stereo not drawn)	none
COc1cccc(C(=O)Nc2nc(SCc3ccc(Cl)cc3)n[nH]2)c1	none
O=c1nc(Nc2ccccc2)oc2ccccc12	Dicer inh 3.8
Nc1nonc1-c1nc2ccccc2n1Cc1c(F)cccc1Cl	none
CC1(C)CC(=O)C2=C(C1)OC1=C(C2)C(=O)CC(C)(C)C1	none
CC1CCc2c(sc3nnn(CC(=O)N4CCCCC4)c(=O)c23)C1 (stereo not drawn)	none
Cc1ccc(C(=O)NNC(=O)Cc2nc(-c3ccccc3)sc2C)cc1	none
CCCCOC(=O)Nc1ccc(N(CC)CC)cc1	none
O=[N+]([O-])c1cc(-c2cnc3ccccc3n2)ccc1Sc1ccc(Cl)cc1	none
COc1cccc(C2C(C(=O)OC3CCCCC3)=C(C)NC3=C2C(=O)CC(C)(C)C3)c1 (stereo not drawn)	none
Cn1c(=O)c2c(nc(N/N=C/c3ccccc3)n2Cc2ccccc2)n(C)c1=O	none
COc1ccc(Br)cc1C1Nc2ccc(C)cc2-c2cc(C)nn21 (stereo not drawn)	Dicer inh 3.5
CCCc1n(CC(O)COc2ccccc2C)c2ccccc2[n+]1C (stereo not drawn)	none
Cc1ccc(N2C(=O)C3C4c5ccccc5C(C(=O)O)(c5ccccc54)C3C2=O)cc1 (stereo not drawn)	none
N/C(=N\OC(=O)c1ccc([N+](=O)[O-])cc1)c1cccc(-n2cccc2)c1	none
CCOc1cc(C2C(C#N)=C(N)Oc3n[nH]c(C)c32)ccc1O (stereo not drawn)	none
Cc1cc(C)c2c(c1)-c1cc(C)nn1C(c1cccs1)N2 (stereo not drawn)	none
COc1ccc(C2CC(=O)C3=C(C2)NC(C)=C(C#N)C3c2ccc(F)cc2)cc1 (stereo not drawn)	Dicer inh 4.5
CN(C)CCCN1C(=O)C(=O)/C(=C(\O)c2ccccc2)C12C(=O)N(C)c1ccccc12 (stereo not drawn)	none
Cc1cc(C)nc(NS(=O)(=O)c2ccc(Nc3nc(-c4cccnc4)cs3)cc2)n1	none
ONC(=Nc1cc(Cl)cc(Cl)c1)c1ccccc1	Dicer inh 3.02
Cc1ccc(-c2cc(NC3=CC(=O)CC(C)(C)C3)n[nH]2)cc1	Dicer inh 3.7
NNC(=O)c1nc2ccccc2c(=O)[nH]1	none
O=C(Nc1csc(-c2cccs2)n1)Nc1ccc(F)cc1F	none
CCc1cc2c(=O)c(-c3nc4ccccc4[nH]3)coc2c(CN(CC)CC)c1O	none
CN(C)/C=N/c1nnc(Sc2ccc([N+](=O)[O-])cn2)s1	none
CC1C(c2ccccc2)N(C)C(c2ccccc2)C(C)C1(O)c1ccc(F)cc1 (stereo not drawn)	none
C=CCN1C(=O)NC2C1N(S(C)(=O)=O)CCN2S(C)(=O)=O (stereo not drawn)	Dicer inh 5.83
O=C1NC(c2ccc(Cl)cc2)Nc2sc3c(c21)CCCC3 (stereo not drawn)	none
CC(=O)NNC(=S)Nc1cccc(F)c1	none
O=C1CC(c2ccccc2Cl)c2cc3c(cc2N1)CCC3 (stereo not drawn)	none
O=C1CC(c2ccccc2Cl)Oc2ccccc21 (stereo not drawn)	none
CC(C)Cc1ccc(C2=Nn3c(nnc3-c3cccs3)SC2C)cc1 (stereo not drawn)	none
Cc1ccc(-c2cnc(NCc3ccc(Br)cc3)n2C)cc1	Dicer inh 3.3
CC(C)n1c(CCC(=O)O)ccc1-c1ccc(Cl)cc1	none
Cc1cc(C)cc(Oc2coc3cc(OC(C)C(=O)OCC(C)C)ccc3c2=O)c1 (stereo not drawn)	Dicer inh 3.6
O=C(Nc1ccc(F)cc1F)c1cccs1	Dicer inh 6.4
COc1cccc(C2Nc3cccc4cccc(c34)N2)c1O	none
CC(=O)c1ccc(S(=O)(=O)NC(=O)NC2CCCCC2)cc1	none
CSC(=NC(=O)c1c(Cl)cccc1Cl)SC	none
CCOC(=O)/C(C#N)=C/C=C(/c1ccc(Cl)cc1)N1CCOCC1	none
COc1cc(-c2ccc(=O)[nH]n2)ccc1OC(F)F	none
CN(C)/C=C/C(=O)c1ccc(Cl)c(Cl)c1	Dicer inh 4.92
O=c1cc(CSc2n[nH]c(=O)n2-c2ccc3c(c2)OCCO3)c2ccc(O)cc2o1	none
Cc1ccc(Cn2ncc(Br)c2/C=N/NC(=S)NC(C)(C)C)cc1	none
COc1ccc(/C=C/c2ccc(OC)cc2)cc1	Dicer inh 3.1
Cc1ncc(S(=O)(=O)Nc2cc(-c3ccccc3)nn2C)[nH]1	none
Cc1ccc(NC(=O)c2ccsc2)cc1NS(C)(=O)=O	none
Cc1nc([N+](=O)[O-])cn1CCCOc1ccc(Cl)cc1	none
CC(=O)NC(Nc1ccccc1F)(C(F)(F)F)C(F)(F)F	none
COC(=O)C1=C(O)CSC1=Nc1ccc(F)cc1	Dicer inh 5.1
CCOCCOC(=O)C1=C(C)NC2=C(C(=O)CC(c3cccs3)C2)C1c1ccc(OC)c(O)c1 (stereo not drawn)	none
CCOC(=O)C(C)Oc1ccc(C)c(NC(=O)c2ccc(Cl)cc2[N+](=O)[O-])c1 (stereo not drawn)	none
O=C(C1Sc2nnc(-c3ccccc3)n2NC1c1ccccc1)N1CCCCC1 (stereo not drawn)	none
Cc1nn(S(=O)(=O)c2ccccc2)c(C)c1Sc1ccccc1	none
CCCS(=O)(=O)c1c(S(=O)(=O)CCC)c2ccc(C(N)=O)cn2c1C(=O)c1ccc(F)cc1	none
COc1ccc(Nc2ccccc2C(C)C)c(C(=O)O)c1	none
Cc1ccc(C)c(Nc2n[nH]c(=S)s2)c1	Dicer inh 4.6
Cc1ccccc1C1Nc2ccccc2NC2=C1C(=O)CC(c1ccccc1)C2 (stereo not drawn)	none
CN(C)/C=C/C=C1\N=C(c2ccccc2)OC1=O	none
O=C(OCc1ccc(Cl)cc1)c1cnc(NNC(=O)C(Cl)Cl)nc1C(F)(F)F	none
CC(C)C(=O)N(c1cc2sc(=O)oc2c2ccccc12)S(=O)(=O)c1cccs1	none
CCCCOc1ccc(N2C(=O)C3CC(C)=C(C)CC3C2=O)cc1 (stereo not drawn)	none
O=S(=O)(Nc1nc2ccccc2nc1Nc1ccc(Cl)cc1)c1ccccc1	none
Cc1c(/C=N/NC(=O)NCc2ccccc2)sc2ccccc12	Dicer inh 5.4
Cc1ccc2c(c1)-c1cc(C)nn1C(c1ccc(C(=O)O)cc1)N2 (stereo not drawn)	none
CC1(C)C2CCC1(C)C(C#N)(Nc1ccccc1)C2 (stereo not drawn)	none
COc1ccc(/C=N/NC(=S)NN)cc1	none
CCCCNC(=O)NS(=O)(=O)c1ccccc1Cl	none
CCOC(=O)c1c(S(=O)(=O)Nc2ccccc2)c(-c2ccccc2)n(-c2ccccc2)c1C	none
Cc1ccc(S(=O)(=O)c2c(C)cc(C)cc2C)cc1	none
COc1ccc(/C=N/NC(=O)c2sc(=S)n(-c3ccccc3)c2N)cc1	none
CCOC(=O)C(NC(=O)c1ccccc1Cl)(Nc1cc(C)ccn1)C(F)(F)F (stereo not drawn)	none
CC(=O)Nc1nc(-c2ccccc2)nc(C)c1-c1cc(C)c2c(C)nc(-c3ccccc3)nc2n1	none
